# From PubChem
# An excerpt weighted towards active compounds, which were near 19% of everything screened.
# HT1080 IDH1KD tx – toxicity to HT-1080 IDH1 knockdown cells (counter line); HT-1080 IDH1 knockdown viability, ATP luminescence, 48 h; 2% of 360,000 active; Potency, µM (highest dose often 46.1 µM), for the others: top-dose activity, negative = toxicity, hits mostly cytotoxic;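 also: potency is read from the fitted curve at half-maximal effect; 0% = DMSO wells and -100% = cell-free medium wells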
#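 Using the IDH1-knockdown HT-1080 line run in the same batch and compound series as the NT line, viability after 48 h at 37 °C was determined by CellTiter-Glo luminescence and expressed as % activity.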
# IL1B secr inh – inflammasome signaling inhibition, IL-1 beta readout; 4.7% of 360,000 active; THP-1 LPS/ATP IL-1B secretion, AlphaLISA, 16 h; active compounds read low; activity change, % at 57.5 µM; in the data active = activity change below about -50%; inconclusive = mostly about -30% to -49%
#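 THP-1 cells pretreated 1 hr with compounds (up to 57.5 uM final), then stimulated with LPS (250 ng/mL final) plus ATP (1.25 mM final); secreted IL-1B measured by AlphaLISA after 16 hr, decreased signal indicating inhibition.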
# TDP1 cell noCPT – qHTS for Inhibitors of human tyrosyl-DNA phosphodiesterase 1 (TDP1): qHTS in cells in absence of CPT; DT40 Tdp1-/- hTDP1 cells, no CPT, ATP luminescence, 48 h; Potency, µM (highest dose often 46.2 µM), for the others: at the top dose activity change, negative = growth inhibition, most hits filed as inhibitors; 15% of 420,000 active; AID 686978, 2013; also: potency is read from the fitted curve at half-maximal effect; nearly all actives have a fitted effect of over 55% in size
#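 Camptothecin absent (DMSO only). Human TDP1-complemented DT40 knockout cells, 400 cells/well, 37 °C for minimum 48 hr; ATP measured via CellTiter-Glo, 30 min dark incubation, luminescence.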
# ELG1 DNA repair – inhibitors of ELG1-dependent DNA repair in HEK293T cells | 2.3% of 330,000 active | Potency, µM (titrated, usually from 46.1 µM), for inactives: at the top dose activity change, negative = inhibition, hits mostly inhibitors | HEK293T ELG1-luciferase reporter, luminescence, 16 h; DNA damage induced by 5-fluorouridine; also: potency is read from the fitted curve at half-maximal effect; nearly all actives have a fitted effect of over 55% in size
#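 DMSO vehicle served as the neutral condition. Each well held 2,000 cells given 5-fluorouridine plus compound; after 16 hr at 37 °C/5% CO2, ONE-Glo was added and luciferase measured 30 min later.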
# DT40 TDP1 CPT – DT40-hTDP1 cell growth loss with CPT; chicken DT40 Tdp1-/-;hTDP1 cells + 20 nM CPT, ATP luminescence, 48 h; Potency, µM (doses to about 46.2 µM), for the others: at the top dose activity change, negative = growth inhibition, usual class: inhibitors; 12% of 420,000 active; AID 686979; also: potency is read from the fitted curve at half-maximal effect; nearly all actives have a fitted effect of over 55% in size
#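 Chicken DT40 Tdp1-/- cells stably complemented with human TDP1 were seeded at 400 cells/well in medium containing 20 nM camptothecin, exposed to pin-transferred compounds, and grown at 37 °C for at least 48 hr. Viability was read as ATP luminescence.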
# HT1080NT lethal – kills 2HG-producing HT-1080-NT fibrosarcoma cells. HT-1080-NT fibrosarcoma viability, CellTiter-Glo ATP luminescence, 48 h. AID 686970. 1.6% of 360,000 active. Potency, µM (titrated, usually from 46.1 µM), for the others: at the top dose activity, negative = less viability, most hits filed as cytotoxic;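 also: NT is the 2HG producing partner of a matched IDH1 knockdown line; potency is read from the fitted curve at half-maximal effect; 0% = DMSO-treated cells and -100% = media-only wells without cells; nearly all actives have a fitted effect of over 55% in size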
#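 HT-1080-NT; 750 cells/well; 5% FBS RPMI; 48 h compound, 37 degrees C; CellTiter-Glo luminescence; curve fitting and curve-class assignment.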
# Numbers without * were called inactive; i = inactive; ? = inconclusive; . = not tested or not shown; [ ] = another dose, or the depositor's remark. Unless noted, calls follow the shape of the dose curve; as a rule, active = well fitted curve in the direction sought with a large enough effect; inconclusive = small, poorly fitted or top-dose-only effect, or another doubt; inactive = no such curve, though single readings can be large; an effect the other way counts as inactive or inconclusive. Unless noted, % is scaled to controls: 0 for no effect and ±100 for the full control effect.
SMILES,HT1080 IDH1KD tx,IL1B secr inh,TDP1 cell noCPT,ELG1 DNA repair,DT40 TDP1 CPT,HT1080NT lethal
COc1ccc(/C=C\c2onc(C)c2S(=O)(=O)N2CCC(C(=O)Nc3ccc(F)cc3F)CC2)cc1,.,.,-15%,.,-9%,.
Cc1cc(Nc2ccccc2O)nc(C)n1,.,.,3%,.,0%,.
O=C(Nc1ccc(Cl)cc1)C1CCCN(c2ncnc3c2nc2n3CCCCC2)C1 (stereo not drawn),?,-59*,18µM*,23µM*,23µM*,?
Cc1ccc(N(C(=O)c2snc(C(N)=O)c2N)C(C(=O)NCC2CCCO2)c2ccc3ncccc3c2)cc1 (stereo not drawn),-12%,?,-28%,-25%,?,-17%
CCN(CC)CC(=O)Nc1ccc(-c2ccc(NC(=O)CN(CC)CC)c(OC)c2)cc1OC,?,-16,9.2µM*,-1%,13µM*,?
Cc1ccc(NC(=O)c2ccc(Cl)c(N3C(=O)C=CC3=O)c2)cc1,?,-56*,2.1µM*,13%,1.2µM*,?
Cc1ccccc1CN1CCc2cc([N+](=O)[O-])ccc21,-13%,-13,18µM*,?,?,-2%
COc1cccc(C(=O)Nc2ccc(C)cc2)c1,3%,0,-9%,?,-7%,4%
COc1cc(NC(=O)c2nnn(CC(=O)Nc3cc(C)ccc3C)c2N)cc(OC)c1,.,.,-4%,.,0%,.
O=C(NNCc1ccc(O)cc1)c1ccccc1Cl,9%,7,-22%,?,-10%,1%
Clc1cccc(Cl)c1CNCCCSc1ncccn1,-2%,-14,?,10%,-8%,-1%
CN(Cc1ccccc1)c1ncnc2c1nnn2C,.,.,-14%,.,-16%,.
C[C@@H]1CN([C@H](C)CO)C(=O)CCCn2nncc2CO[C@H]1CN(C)Cc1ccc(Cl)c(Cl)c1,1%,-16,?,.,-23%,1%
COc1ccccc1N(C)S(=O)(=O)c1ccc(C(=O)N2CCCc3ccccc32)cc1,-19%,-11,23µM*,15µM*,21µM*,-9%
O=C(NCc1ccccc1Cl)c1nnc(Cc2ccc(Cl)cc2)o1,.,.,-16%,.,-1%,.
Cc1cc(OCC(=O)Nc2cc(-c3nn4c(C)nnc4s3)ccc2C)ccc1Cl,10%,4,?,?,4.1µM*,2%
CC1Cc2nc(SCC(=O)N3CCN(c4ccccc4)CC3)n(C)c(=O)c2S1 (stereo not drawn),-5%,-2,13µM*,-23%,?,2%
CC(C)C[C@H]1CN(CCCC[C@@H]2CNC(=O)C(=O)N2CC2CCCCC2)C(=O)C(=O)N1CCc1ccc(O)cc1,18%,27,-5%,.,-7%,10%
Cn1c(SCc2ccccc2)nnc1C1CCCN(Cc2cccc3ncccc23)C1 (stereo not drawn),.,.,-27%,.,?,.
c1ccc2[nH]c(CSc3nc4ccccc4s3)nc2c1,-18%,24,15µM*,-3%,?,-13%
Cc1cccc(N2CCN(C(=O)C3CC(=O)N(C4CCCC4)C3)CC2)c1C (stereo not drawn),-8%,-2,23µM*,?,18µM*,11%
CC(=O)N(CCc1ccccc1)c1ccc2c(c1)C1CC2CCN1C(=O)OCc1ccccc1 (stereo not drawn),?,?,6.5µM*,.,8.2µM*,?
COc1ccc(NC(=O)CSc2nc(N)cc(=O)[nH]2)cc1S(=O)(=O)N1CCCCC1,0%,-4,?,6%,-22%,7%
CCN(CC)S(=O)(=O)c1ccc(Nc2nc3ccccc3n3nnnc23)cc1,-19%,3,16µM*,?,23µM*,-19%
CS(=O)(=O)N1N=C(c2ccco2)CC1c1ccccc1Cl (stereo not drawn),5%,-18,3%,0%,10%,-6%
SMILES,HT1080 IDH1KD tx,IL1B secr inh,TDP1 cell noCPT,ELG1 DNA repair,DT40 TDP1 CPT,HT1080NT lethal
Cc1coc2cc3oc(=O)c(CCC(=O)NCc4ccccc4Cl)c(C)c3cc12,.,.,-2%,.,-19%,.
CSc1nc2sc3c(c2c(=O)n1-c1ccccc1C)CCCC3,.,.,16µM*,.,23µM*,.
COc1cccc(-c2ccc(NC(=O)C3CCCN(Cc4cnn(C)c4)C3)cc2)c1 (stereo not drawn),16µM*,20,?,17%,?,?
COc1ccc(NC(=O)CNC(c2ccccc2)c2ccccc2)cc1,0%,16,26µM*,-6%,?,-3%
COc1ccc(F)cc1-c1cc(C(=O)NCc2cccc(C(F)(F)F)c2)[nH]n1,?,0,?,.,?,-27%
Cc1ccc(OCCn2c(C)nc3ccccc32)cc1,?,?,?,-6%,?,-10%
COC(=O)C1=Cc2cc(OC)cc([N+](=O)[O-])c2OC1N1CCOCC1 (stereo not drawn),5%,-1,26µM*,12%,?,3%
CCCc1nn2c(=O)cc(COC(=O)c3cccc(NC(=O)c4ccc(OCC)cc4)c3)nc2s1,.,.,-19%,.,-10%,.
CCc1ccc(NC(=O)CSc2nc3ccccc3c(=O)n2CCCN2CCC(C)CC2)cc1,21µM*,-100*,23µM*,20%,?,?
COc1cccc(N2CCN(C(=O)c3c(C)oc4ncnc(N5CCCCC5)c34)CC2)c1,.,.,18µM*,.,?,.
O=C(c1cc(=O)c2ccccc2o1)N(Cc1ccccc1)C1CCS(=O)(=O)C1 (stereo not drawn),28%,-4,15%,?,0%,16%
Cc1nn(C)c(C(=O)N/N=C/c2ccccn2)c1[N+](=O)[O-],3%,13,7%,5%,1%,1%
CCN(C(=O)c1ccc2c(SCC(=O)O)c3c(nc2c1)CCC3)c1cc(Cl)ccc1OC,0%,4,-13%,-2%,-3%,8%
O=C(NNc1c2ccccc2nc2ccccc12)c1ccc(Cl)cc1,11%,-9,12µM*,0%,?,6%
